Sampled rows, rich in hits. Any-hit rate of the full collection: about 4%.
KKLEB tox: counter-screen for CF NF-kB inhibitors: cytotoxicity; 360,000 compounds, 0.36% hits; KKLEB CF airway cells viability, ATPlite luminescence, overnight; hits give low values; cells stimulated with P. aeruginosa culture filtrate; activity change (cytotoxicity), % at 5 µM;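 active = corrected activity change at or below -50% at 5 µM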
HIF-2a block: HIF-2a inhibition. 786-0 RCC cells HIF-2a reporter, luciferase luminescence, overnight. 360,000 compounds, 0.72% hits. inhibition, % at 18.8 µM;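 active = inhibition of the luminescence signal of 40% or more relative to plate controls, in a single-dose primary screen at 18.75 µM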
TROY signal inh: blocks TROY-dependent signaling in reporter cells | AID 1347056 | Q293 LMP1-TROYcd NF-kB luciferase reporter, 4 h | 360,000 compounds, 0.98% hits | inhibition, % at 10 µM;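 active = compounds whose plate-normalised and pattern-corrected inhibition of the luciferase reporter signal at the single screening dose is 50% or more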
TWEAK Fn14 block: TWEAK-Fn14 signaling inhibition | inhibition, % at 10 µM | TWEAK-stimulated Fn14 reporter cells, luciferase luminescence, 8 h | AID 1159606 | 360,000 compounds, 2% hits; in the data active = inhibition above about 50%
Peg3 promoter: Peg3 promoter activity inhibition; 360,000 compounds, 1.7% hits; inhibition, % at 20 µM; HeLa PEG-Prom luciferase reporter, luminescence, overnight;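 active = inhibition of at least 50% at 20 µM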
CF NFkB block: cystic fibrosis NF-kB activation inhibition; inhibition, % at 5 µM; 360,000 compounds, 0.86% hits; KKLEB NF-kB-GFP reporter, PAF-induced, GFP fluorescence overnight;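 active = at least 50% inhibition at 5 µM, scaled per plate between neutral and stimulator controls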;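 also: PAF is a Pseudomonas aeruginosa culture filtrate used as stimulus; plate controls were PAF-stimulated DMSO wells for no effect and unstimulated DMSO wells for full effect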
Mdm2-MdmX confirm: Mdm2/MdmX (human) interaction inhibition, confirmed | shares compounds with HIF-2a block | SaOS-2 split-luciferase Mdm2/MdmX complementation, luminescence | inhibition, % at 8 µM | AID 504601 | 740 compounds, 99% hits;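 active = mean inhibition of the luminescence signal across two replicates at or above 26 percent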
Target sequence (O15151 whole entry, looked up): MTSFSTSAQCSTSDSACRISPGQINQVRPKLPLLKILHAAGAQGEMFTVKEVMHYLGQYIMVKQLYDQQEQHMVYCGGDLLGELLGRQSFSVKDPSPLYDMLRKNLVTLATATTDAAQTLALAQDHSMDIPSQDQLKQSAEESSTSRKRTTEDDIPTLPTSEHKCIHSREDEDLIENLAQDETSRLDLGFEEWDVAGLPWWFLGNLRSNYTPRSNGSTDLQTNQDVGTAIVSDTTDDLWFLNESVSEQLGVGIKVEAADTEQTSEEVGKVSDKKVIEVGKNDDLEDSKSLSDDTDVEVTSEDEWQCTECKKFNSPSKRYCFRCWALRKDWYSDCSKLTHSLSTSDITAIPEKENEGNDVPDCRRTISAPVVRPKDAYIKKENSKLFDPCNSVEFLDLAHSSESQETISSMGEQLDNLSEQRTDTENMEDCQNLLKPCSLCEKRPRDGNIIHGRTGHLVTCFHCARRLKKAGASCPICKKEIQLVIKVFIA
Target sequence (Q00987 whole entry, looked up): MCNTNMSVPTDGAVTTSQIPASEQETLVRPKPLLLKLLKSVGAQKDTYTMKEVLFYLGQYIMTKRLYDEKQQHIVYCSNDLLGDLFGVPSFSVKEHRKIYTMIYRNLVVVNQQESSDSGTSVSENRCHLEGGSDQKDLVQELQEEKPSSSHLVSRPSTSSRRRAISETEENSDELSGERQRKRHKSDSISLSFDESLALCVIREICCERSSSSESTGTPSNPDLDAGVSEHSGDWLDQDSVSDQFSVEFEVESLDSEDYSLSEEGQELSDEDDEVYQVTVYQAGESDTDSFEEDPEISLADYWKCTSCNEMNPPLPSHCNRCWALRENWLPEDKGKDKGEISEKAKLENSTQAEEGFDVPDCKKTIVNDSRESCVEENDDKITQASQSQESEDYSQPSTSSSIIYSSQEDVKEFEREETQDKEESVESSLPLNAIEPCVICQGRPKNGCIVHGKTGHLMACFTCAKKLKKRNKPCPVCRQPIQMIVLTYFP
HIF-2a inh conf: confirmation of HIF-2a inhibitors. 786-0 RCC cells, HIF-2a luciferase reporter luminescence, overnight. inhibition, % at 18.8 µM. shares compounds with HIF-2a block. 1,800 compounds, 56% hits;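 active = mean inhibition across four replicates of at least 40 percent at the single tested concentration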
HIF-1a cs: counter-screen for HIF-2a inhibitors: HIF-1a inhibition in MiaPaCa-2 cells. shares compounds with HIF-2a block. MiaPaCa-2 HIF-1a luciferase reporter, desferoxamine, overnight. inhibition, % at 18.8 µM. 1,800 compounds, 72% hits;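 active = mean inhibition of the reporter signal across four replicates at the single tested dose of 50% or more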
Active calls of the source: *.

C[C@@H]1O[C@H](C2CCCC2)Cc2[nH]c(=S)[nH]c(=O)c21 was read as HIF-2a block 4, TROY signal inh 9 and TWEAK Fn14 block 4.
Screening O=C1NC2c3c(I)sc(I)c3C(=O)C2O1 (stereo not given) returned KKLEB tox 9, HIF-2a block 53*, TROY signal inh 7, TWEAK Fn14 block 31, Peg3 promoter 106*, CF NFkB block -16, HIF-2a inh conf 4 and HIF-1a cs 48.
COc1ccc(OC)c2sc(N(CCCN(C)C)C(=O)CCS(=O)(=O)c3ccccc3)nc12 was read as KKLEB tox -30, HIF-2a block 45*, TROY signal inh 24, TWEAK Fn14 block 53*, Peg3 promoter 109*, CF NFkB block 86*, HIF-2a inh conf 37 and HIF-1a cs 60*.
`CCOC(=O)c1ccc(N(C(=O)CNC(=O)c2ccco2)C(C(=O)NCC2CCCO2)c2ccc(OC)c(OC)c2)cc1` (stereo not given) gave KKLEB tox -7, HIF-2a block 5, TROY signal inh -2, TWEAK Fn14 block 15, Peg3 promoter 3 and CF NFkB block -4.
Screening C=CCNC(=O)N1CCCC(C(=O)c2cccc(OC(C)C)c2)C1 (stereo not given) returned KKLEB tox 5, HIF-2a block -176, TROY signal inh -23, TWEAK Fn14 block -9, Peg3 promoter -146 and CF NFkB block 1.
Screening Cc1cc(N)c2cc(NC(=O)/C=C/c3ccccc3Cl)ccc2n1 returned KKLEB tox -30, HIF-2a block 96*, TROY signal inh 81*, TWEAK Fn14 block 34, Peg3 promoter 104*, CF NFkB block 19, Mdm2-MdmX confirm 103*, HIF-2a inh conf 95* and HIF-1a cs 108*.
Screening CCn1cc(S(=O)(=O)Nc2cc(F)ccc2C)cn1 returned KKLEB tox -4, HIF-2a block 23, TROY signal inh 23, TWEAK Fn14 block 2, Peg3 promoter -3 and CF NFkB block 0.
For O=C(Nc1cccc(NC(=O)c2ccccc2Cl)c1)c1ccc([N+](=O)[O-])o1 the results were KKLEB tox -9, HIF-2a block 61*, TROY signal inh -5, TWEAK Fn14 block 35, Peg3 promoter 98*, CF NFkB block 78*, HIF-2a inh conf 37 and HIF-1a cs 104*.
O=C(O)c1ccc(C=C(c2nc3ccccc3s2)c2nc3ccccc3s2)cc1 was read as KKLEB tox -15, HIF-2a block 50*, TROY signal inh 0, TWEAK Fn14 block 47, Peg3 promoter 19, CF NFkB block 30, HIF-2a inh conf 52* and HIF-1a cs 92*.
Screening CCN(CC)S(=O)(=O)c1cc(NC(=O)Cn2ncc(Cl)c(Cl)c2=O)ccc1C returned KKLEB tox -66*, HIF-2a block 97*, TROY signal inh 89*, TWEAK Fn14 block 98*, Peg3 promoter 101*, CF NFkB block 89*, Mdm2-MdmX confirm 103*, HIF-2a inh conf 48* and HIF-1a cs 104*.
For O=C(c1ccccc1)c1c2c(cc3sc4ccccc4[n+]13)-c1cccc3cccc-2c13 the results were KKLEB tox -36, HIF-2a block 77*, TROY signal inh 40, TWEAK Fn14 block 60*, Peg3 promoter 101*, CF NFkB block -29, HIF-2a inh conf 56* and HIF-1a cs 98*.
For O=C(/C(=C/c1ccc(Cl)cc1)c1nc2ccccc2[nH]1)c1ccccc1 the results were KKLEB tox -82*, HIF-2a block 91*, TROY signal inh -52, TWEAK Fn14 block 79*, Peg3 promoter 108*, CF NFkB block 89*, Mdm2-MdmX confirm 103*, HIF-2a inh conf 43* and HIF-1a cs 105*.
`CC(=O)Nc1cccc(NC(=S)Nc2cccc3ccccc23)c1` gave KKLEB tox -12, HIF-2a block -213, TROY signal inh 3, TWEAK Fn14 block -6, Peg3 promoter -274 and CF NFkB block -24.
Screening N#C/C(=C\c1ccc(Cl)c([N+](=O)[O-])c1)c1ccccn1 returned KKLEB tox -2, HIF-2a block 43*, TROY signal inh 10, TWEAK Fn14 block -27, Peg3 promoter 93*, CF NFkB block -4, HIF-2a inh conf -19 and HIF-1a cs 95*.
CCN(CC)Cc1c(O)ccc2c([N+](=O)[O-])c(C)n(-c3ccc(OC)cc3)c12 was read as KKLEB tox -23, HIF-2a block 25, TROY signal inh 36, TWEAK Fn14 block 74*, Peg3 promoter 12, CF NFkB block 82* and Mdm2-MdmX confirm 84*.
`COc1ccc(/C=C/C(O)=C2/C(=O)N(C)C3(C)CC2c2ccccc2O3)cc1` (stereo not given) gave KKLEB tox -6, HIF-2a block 54*, TROY signal inh -14, TWEAK Fn14 block 28, Peg3 promoter 29, CF NFkB block 7, HIF-2a inh conf -5 and HIF-1a cs 54*.
Screening CC1CCCN(C(=O)CCc2nnc(-c3ccc4c(c3)OCO4)o2)C1 (stereo not given) returned KKLEB tox -4, HIF-2a block -147, TROY signal inh -41, TWEAK Fn14 block -9, Peg3 promoter -137 and CF NFkB block -7.
Screening C[C@@]12C(=O)OC(=O)[C@]1(C)C1CCC2O1 returned KKLEB tox -2, HIF-2a block 79*, TROY signal inh 66*, TWEAK Fn14 block 98*, Peg3 promoter 84*, CF NFkB block 84* and Mdm2-MdmX confirm 100*.
For CN(CC(=O)O)Cc1oc(CO)cc(=O)c1O the results were KKLEB tox 8, HIF-2a block 8, TROY signal inh -13, TWEAK Fn14 block 21, Peg3 promoter 0 and CF NFkB block -7.
CC(C)(C)OC(=O)NCCCCCNC(=O)c1[nH]cnc1C(=O)Nc1ccccc1 was read as KKLEB tox 4, HIF-2a block 13, TROY signal inh 10, TWEAK Fn14 block 33, Peg3 promoter 33 and CF NFkB block 0.
Screening Cc1ccc(C(=O)N/C(=C\c2ccc(-c3ccc(Br)cc3)o2)C(=O)NCCCN(C)C)cc1 returned KKLEB tox -19, HIF-2a block 33, TROY signal inh -24, TWEAK Fn14 block -279, Peg3 promoter 109*, CF NFkB block 15 and Mdm2-MdmX confirm 103*.
For CC1CCC(NC(=O)C2CCC(CNS(=O)(=O)c3ccc4c(c3)C(C)(C)C(=O)N4C)CC2)CC1 (stereo not given) the results were KKLEB tox 3, HIF-2a block 1, TROY signal inh 1, TWEAK Fn14 block 6, Peg3 promoter -7 and CF NFkB block -22.
